These results are taken from the supplement of paper PMC10077471.

Over roughly 1,900 compounds, “excess over highest single agent (ExcessHSA) synergy score, 6x6 matrix” has its median near -83; the lowest 2% begin near -370. What follows is part of a selection rich in the lowest values, with near analogues and random picks from the rest.

The assay deals with NCI-H446. Put plainly: excess over highest single agent (ExcessHSA) synergy score, 6x6 matrix; higher = less synergy (more negative = stronger synergy). The conditions noted are these: 72 h; CellTiter-Glo viability.
`Cc1c(CCOc2ccc(C(=O)O)cc2)c2cc(Cl)ccc2n1C(c1ccccc1)c1ccccc1` + Cc1sc2c(c1C)C(c1ccc(Cl)cc1)=N[C@@H](CC(=O)OC(C)(C)C)c1nnc(C)n1-2 [NCGC00250412-19]: the “excess over highest single agent” value was -12.

As to `COc1cccc2c1C(=O)c1c(O)c3c(c(O)c1C2=O)C[C@@](O)(C(C)=O)C[C@@H]3O[C@H]1C[C@H](N)[C@H](O)[C@H](C)O1` + Cc1sc2c(c1C)C(c1ccc(Cl)cc1)=N[C@@H](CC(=O)OC(C)(C)C)c1nnc(C)n1-2 [NCGC00250412-19], the “excess over highest single agent” value is -304.

Take `COc1cccc2c1C(=O)c1c(O)c3c(c(O)c1C2=O)C[C@@](O)(C(=O)CO)C[C@@H]3O[C@H]1C[C@H](N)[C@@H](O)[C@H](C)O1` + Cc1sc2c(c1C)C(c1ccc(Cl)cc1)=N[C@@H](CC(=O)OC(C)(C)C)c1nnc(C)n1-2 [NCGC00250412-19]: the “excess over highest single agent” value was -433.

Regarding `COc1cccc2c1C(=O)c1c(O)c3c(c(O)c1C2=O)C[C@@](O)(C(=O)CO)C[C@@H]3O[C@H]1C[C@H](N)[C@H](O)[C@H](C)O1` + Cc1sc2c(c1C)C(c1ccc(Cl)cc1)=N[C@@H](CC(=O)OC(C)(C)C)c1nnc(C)n1-2 [NCGC00250412-19], the “excess over highest single agent” value is -176.

In the case of `C[N+](C)([O-])CCNc1ccc(NCC[N+](C)(C)[O-])c2c1C(=O)c1c(O)ccc(O)c1C2=O` + Cc1sc2c(c1C)C(c1ccc(Cl)cc1)=N[C@@H](CC(=O)OC(C)(C)C)c1nnc(C)n1-2 [NCGC00250412-19], the “excess over highest single agent” value is -286.

Regarding `CN(C)c1ccc(C(=O)NCCCCCCC(=O)NO)cc1` + Cc1sc2c(c1C)C(c1ccc(Cl)cc1)=N[C@@H](CC(=O)OC(C)(C)C)c1nnc(C)n1-2 [NCGC00250412-19], the “excess over highest single agent” value is -250.

With `Nc1ccc(C(=O)c2cc3c(ccc4ccccc43)[nH]2)cc1` + Cc1sc2c(c1C)C(c1ccc(Cl)cc1)=N[C@@H](CC(=O)OC(C)(C)C)c1nnc(C)n1-2 [NCGC00250412-19], the “excess over highest single agent” value was -275.

For `CO[C@H]1C(=O)[C@]2(C)[C@@H](OC)C[C@H]3OC[C@@]3(OC(C)=O)[C@H]2[C@H](OC(=O)c2ccccc2)[C@]2(O)C[C@H](OC(=O)[C@H](O)[C@@H](NC(=O)OC(C)(C)C)c3ccccc3)C(C)=C1C2(C)C` + Cc1sc2c(c1C)C(c1ccc(Cl)cc1)=N[C@@H](CC(=O)OC(C)(C)C)c1nnc(C)n1-2 [NCGC00250412-19], the “excess over highest single agent” value was -412.

For `CC(=O)O[C@@]12CO[C@@H]1C[C@H](O)[C@@]1(C)C(=O)[C@H](O)C3=C(C)[C@@H](OC(=O)[C@H](O)[C@@H](NC(=O)OC(C)(C)C)c4ccccc4)C[C@@](O)([C@@H](OC(=O)c4ccccc4)[C@H]21)C3(C)C` + Cc1sc2c(c1C)C(c1ccc(Cl)cc1)=N[C@@H](CC(=O)OC(C)(C)C)c1nnc(C)n1-2 [NCGC00250412-19], the “excess over highest single agent” value is -135.

For `CC(=O)O[C@H]1C(=O)[C@@]2(C)[C@H]([C@H](OC(=O)c3ccccc3)[C@]3(O)C[C@H](OC(=O)[C@H](O)[C@@H](NC(=O)c4ccccc4)c4ccccc4)C(C)=C1C3(C)C)[C@]1(OC(C)=O)CO[C@@H]1C[C@@H]2O` + Cc1sc2c(c1C)C(c1ccc(Cl)cc1)=N[C@@H](CC(=O)OC(C)(C)C)c1nnc(C)n1-2 [NCGC00250412-19], the “excess over highest single agent” value was -144.

On to `CC(C)c1ccccc1Cc1cc(C(=O)Nc2ccc(S(=O)(=O)c3ccccc3C(C)(C)C)cc2)c(O)c(O)c1O` + Cc1sc2c(c1C)C(c1ccc(Cl)cc1)=N[C@@H](CC(=O)OC(C)(C)C)c1nnc(C)n1-2 [NCGC00250412-19], for which the “excess over highest single agent” value is -282.

With `Cc1ccccc1C(C(=O)NC1CCCCC1)N(C(=O)CNc1ccc(C#N)cc1)c1cccc(F)c1` (centres undefined) + Cc1sc2c(c1C)C(c1ccc(Cl)cc1)=N[C@@H](CC(=O)OC(C)(C)C)c1nnc(C)n1-2 [NCGC00250412-19], the “excess over highest single agent” value is -209.

For `O=C(O)C(=O)O.[NH-]C1CCCCC1[NH-].[Pt+2]` (centres undefined) + Cc1sc2c(c1C)C(c1ccc(Cl)cc1)=N[C@@H](CC(=O)OC(C)(C)C)c1nnc(C)n1-2 [NCGC00250412-19], the “excess over highest single agent” value is -135.

Take `CC(C)(N)C(=O)N[C@H](COCc1ccccc1)C(=O)N1CCC2(CC1)CN(S(C)(=O)=O)c1ccccc12` + Cc1sc2c(c1C)C(c1ccc(Cl)cc1)=N[C@@H](CC(=O)OC(C)(C)C)c1nnc(C)n1-2 [NCGC00250412-19]: the “excess over highest single agent” value is -36.

`CC(C)CC(=O)Nc1n[nH]c2c1CN(C(=O)C1CCN(C)CC1)C2(C)C` + Cc1sc2c(c1C)C(c1ccc(Cl)cc1)=N[C@@H](CC(=O)OC(C)(C)C)c1nnc(C)n1-2 [NCGC00250412-19]: the “excess over highest single agent” value was -619.

As to `COc1cc(Oc2ccnc3cc(OC)c(OC)cc23)ccc1NC(=O)NC(C)c1nccs1` (centres undefined) + Cc1sc2c(c1C)C(c1ccc(Cl)cc1)=N[C@@H](CC(=O)OC(C)(C)C)c1nnc(C)n1-2 [NCGC00250412-19], the “excess over highest single agent” value is -83.5.

Turning to `COc1c(C)cnc(Cn2cnc3c(Cl)nc(N)nc32)c1C` + Cc1sc2c(c1C)C(c1ccc(Cl)cc1)=N[C@@H](CC(=O)OC(C)(C)C)c1nnc(C)n1-2 [NCGC00250412-19], the “excess over highest single agent” value is -371.

`COc1ccc2[nH]c([S+]([O-])Cc3ncc(C)c(OC)c3C)nc2c1` (centres undefined) + Cc1sc2c(c1C)C(c1ccc(Cl)cc1)=N[C@@H](CC(=O)OC(C)(C)C)c1nnc(C)n1-2 [NCGC00250412-19]: the “excess over highest single agent” value amounted to 45.9.

In the case of `COc1ccc2cc(-c3nc(-c4ccc([S+](C)[O-])cc4)[nH]c3-c3ccncc3)ccc2c1` (centres undefined) + Cc1sc2c(c1C)C(c1ccc(Cl)cc1)=N[C@@H](CC(=O)OC(C)(C)C)c1nnc(C)n1-2 [NCGC00250412-19], the “excess over highest single agent” value is -100.

In the case of `CCN(CC)CCOc1ccc(Nc2ncc3cc(-c4c(Cl)cccc4Cl)c(=O)n(C)c3n2)cc1` + Cc1sc2c(c1C)C(c1ccc(Cl)cc1)=N[C@@H](CC(=O)OC(C)(C)C)c1nnc(C)n1-2 [NCGC00250412-19], the “excess over highest single agent” value was -126.

On to `CC(C)(O)CCc1ccc(OCc2cc(-c3cccc(OC(F)F)c3)c3ncccc3c2)cc1` + Cc1sc2c(c1C)C(c1ccc(Cl)cc1)=N[C@@H](CC(=O)OC(C)(C)C)c1nnc(C)n1-2 [NCGC00250412-19], for which the “excess over highest single agent” value was determined as 48.5.

In the case of `COc1nccc(-c2c(-c3ccc(F)cc3)ncn2C2CCNCC2)n1` + Cc1sc2c(c1C)C(c1ccc(Cl)cc1)=N[C@@H](CC(=O)OC(C)(C)C)c1nnc(C)n1-2 [NCGC00250412-19], the “excess over highest single agent” value is -55.9.

As to `COc1cccc2c1[C@]13CCN(CC4CC4)[C@H](C2)[C@]1(OC)CCC(=O)C3` + Cc1sc2c(c1C)C(c1ccc(Cl)cc1)=N[C@@H](CC(=O)OC(C)(C)C)c1nnc(C)n1-2 [NCGC00250412-19], the “excess over highest single agent” value was -55.

As for `CO[C@@H]1[C@H](N(C)C(=O)c2ccccc2)C[C@H]2O[C@]1(C)n1c3ccccc3c3c4c(c5c6ccccc6n2c5c31)C(=O)NC4=O` + Cc1sc2c(c1C)C(c1ccc(Cl)cc1)=N[C@@H](CC(=O)OC(C)(C)C)c1nnc(C)n1-2 [NCGC00250412-19], the “excess over highest single agent” value is -113.

With `CO[C@@H]1[C@H](N(C)C(=O)c2ccccc2)C[C@H]2O[C@]1(C)n1c3ccccc3c3c4c(c5c6ccccc6n2c5c31)C(=O)NC4` + Cc1sc2c(c1C)C(c1ccc(Cl)cc1)=N[C@@H](CC(=O)OC(C)(C)C)c1nnc(C)n1-2 [NCGC00250412-19], the “excess over highest single agent” value was -207.

On to `CN[C@@H]1C[C@H]2O[C@@](C)([C@@H]1OC)n1c3ccccc3c3c4c(c5c6ccccc6n2c5c31)C(=O)N[C@H]4O` + Cc1sc2c(c1C)C(c1ccc(Cl)cc1)=N[C@@H](CC(=O)OC(C)(C)C)c1nnc(C)n1-2 [NCGC00250412-19], for which the “excess over highest single agent” value is -378.

As for `CCn1c(C(=O)N(C2CC2)C2CC2)cc2c3c(ncn3C)c(Nc3cc(C)n(C)n3)nc21` + Cc1sc2c(c1C)C(c1ccc(Cl)cc1)=N[C@@H](CC(=O)OC(C)(C)C)c1nnc(C)n1-2 [NCGC00250412-19], the “excess over highest single agent” value amounted to 76.1.

On to `N#C/C(=C(/N)Sc1ccc(N)cc1)c1ccccc1C(F)(F)F` + Cc1sc2c(c1C)C(c1ccc(Cl)cc1)=N[C@@H](CC(=O)OC(C)(C)C)c1nnc(C)n1-2 [NCGC00250412-19], for which the “excess over highest single agent” value is -146.

Turning to `CCc1ccc(C(=O)Nc2cc(CN3CCN(C)CC3)cc(C(F)(F)F)c2)cc1C#Cc1cnc2ccnn2c1` + Cc1sc2c(c1C)C(c1ccc(Cl)cc1)=N[C@@H](CC(=O)OC(C)(C)C)c1nnc(C)n1-2 [NCGC00250412-19], the “excess over highest single agent” value was -7.02.

On to `O=C(NCc1ccccc1)[C@H](Cc1ccccc1)NC(=O)[C@H]1O[C@@H]1C(=O)NCCc1ccc(O)cc1` + Cc1sc2c(c1C)C(c1ccc(Cl)cc1)=N[C@@H](CC(=O)OC(C)(C)C)c1nnc(C)n1-2 [NCGC00250412-19], for which the “excess over highest single agent” value is -10.6.

On to `O=C(O)c1ccc(Nc2ncc3c(n2)-c2ccc(Cl)cc2C(c2c(F)cccc2F)=NC3)cc1` + Cc1sc2c(c1C)C(c1ccc(Cl)cc1)=N[C@@H](CC(=O)OC(C)(C)C)c1nnc(C)n1-2 [NCGC00250412-19], for which the “excess over highest single agent” value was -157.

In the case of `CCN1CCN(C(=O)Cc2ccc(Nc3ncc(F)c(Nc4ccc(C(=O)Nc5ccccc5Cl)cc4)n3)cc2)CC1` + Cc1sc2c(c1C)C(c1ccc(Cl)cc1)=N[C@@H](CC(=O)OC(C)(C)C)c1nnc(C)n1-2 [NCGC00250412-19], the “excess over highest single agent” value was -388.

For the molecule `Cc1ccc(NC(=O)c2ccc(CN3CCN(C)CC3)cc2)cc1Nc1nccc(-c2cccnc2)n1` + Cc1sc2c(c1C)C(c1ccc(Cl)cc1)=N[C@@H](CC(=O)OC(C)(C)C)c1nnc(C)n1-2 [NCGC00250412-19], the “excess over highest single agent” value was -176.

For `OC[C@@H](O)[C@@H](O)[C@@H](O)CO` + Cc1sc2c(c1C)C(c1ccc(Cl)cc1)=N[C@@H](CC(=O)OC(C)(C)C)c1nnc(C)n1-2 [NCGC00250412-19], the “excess over highest single agent” value is -189.
